Screening data as filed in PubChem.
PI5P4Ka inh: blocks human PI5P4K alpha kinase activity | hit rate 1.2% among 330,000 | AID 652105 | PI5P4Kalpha enzyme, ADP-Glo luminescence, 60 min; stronger effect = lower value | max response, %; active = max response of -50% or lower; inconclusive = between -30% and -50%; inactive = -30% or higher; also: value at the top dose of about 77 µM; % is scaled to controls: 0 for no effect and ±100 for the full control effect
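qHTS, 1536-well: enzyme/substrate mix, compound by pin tool, 5 microM ATP final; RT 60 min; ADP-Glo reagents 1 (45 min) then 2 (30 min); luminescence.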
POLK inh: inhibitors of human DNA polymerase kappa. Q9UBT6. purified Pol kappa, fluorescent DNA synthesis assay, 10 min. Potency, µM (series often up to 107 µM), for inactives: top-dose activity, negative = inhibition, actives largely listed as inhibitors. hit rate 0.53% among 400,000. AID 588579; also: potency is read from the fitted curve at half-maximal effect; % is scaled to controls: 0 for no effect and ±100 for the full control effect
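10 nM Pol kappa preincubated 15 min at room temperature with compounds, then reaction started with substrate at 50 nM final. Fluorescence read kinetically at 0 and 10 min; buffer-only wells served as negative control.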
FEN1 inh: inhibitors of human flap endonuclease 1; P39748; Recombinant FEN1 flap cleavage, fluorescence, 15 min; Potency, µM (series often up to 114 µM), inactives show at the highest dose activity change, negative = inhibition, usual class: inhibitors; AID 588795; hit rate 0.35% among 390,000; also: potency is read from the fitted curve at half-maximal effect; % is scaled to controls: 0 for no effect and ±100 for the full control effect; nearly all actives have a fitted effect of over 65% in size
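In this screen, 50 nM flap DNA substrate was added to 10 nM FEN1 pretreated with compound for 15 min at room temperature; cleavage was followed with reads at 0 and 15 min, and Hill fitting gave concentration–response parameters.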
Pol beta inh: DNA polymerase beta (human) inhibition; P06746; Pol beta primer extension/strand displacement, fluorescence kinetic; Potency, µM (top dose mostly 114 µM), for the others: at the highest dose activity change, negative = inhibition, most hits filed as inhibitors; hit rate 1.3% among 340,000; AID 485314; also: potency is read from the fitted curve at half-maximal effect; % is scaled to controls: 0 for no effect and ±100 for the full control effect
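Pol beta (10 nM) and compounds were preincubated 15 min at room temperature, then 50 nM substrate (final) started primer extension/strand displacement. Reads were taken at 0 and 10 min; concentration-response data were fitted to a four-parameter Hill equation.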
Pol iota inh: inhibitors of human DNA polymerase iota | Q9UNA4 | Pol iota fluorescent replication assay, 10 min | Potency, µM (series often up to 115 µM), without a hit: at the highest dose activity, negative = inhibition, usual class: inhibitors | hit rate 1% among 390,000 | AID 588590; also: potency is read from the fitted curve at half-maximal effect
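Fluorescent replication assay read twice, at 0 min and 10 min after adding 50 nM (final) substrate. Enzyme (10 nM) and compounds were first incubated 15 min at room temperature; enzyme-free buffer wells were negative controls.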
Pol eta inh: inhibitors of human DNA polymerase eta | Q9Y253 | recombinant Pol eta, fluorescent DNA replication assay | Potency, µM (doses to about 114 µM), for the others: at the highest dose activity change, negative = inhibition, most hits filed as inhibitors | hit rate 1.2% among 390,000 | AID 588591; also: potency is read from the fitted curve at half-maximal effect; % is scaled to controls: 0 for no effect and ±100 for the full control effect
Target sequence (Q9Y253 whole entry, looked up): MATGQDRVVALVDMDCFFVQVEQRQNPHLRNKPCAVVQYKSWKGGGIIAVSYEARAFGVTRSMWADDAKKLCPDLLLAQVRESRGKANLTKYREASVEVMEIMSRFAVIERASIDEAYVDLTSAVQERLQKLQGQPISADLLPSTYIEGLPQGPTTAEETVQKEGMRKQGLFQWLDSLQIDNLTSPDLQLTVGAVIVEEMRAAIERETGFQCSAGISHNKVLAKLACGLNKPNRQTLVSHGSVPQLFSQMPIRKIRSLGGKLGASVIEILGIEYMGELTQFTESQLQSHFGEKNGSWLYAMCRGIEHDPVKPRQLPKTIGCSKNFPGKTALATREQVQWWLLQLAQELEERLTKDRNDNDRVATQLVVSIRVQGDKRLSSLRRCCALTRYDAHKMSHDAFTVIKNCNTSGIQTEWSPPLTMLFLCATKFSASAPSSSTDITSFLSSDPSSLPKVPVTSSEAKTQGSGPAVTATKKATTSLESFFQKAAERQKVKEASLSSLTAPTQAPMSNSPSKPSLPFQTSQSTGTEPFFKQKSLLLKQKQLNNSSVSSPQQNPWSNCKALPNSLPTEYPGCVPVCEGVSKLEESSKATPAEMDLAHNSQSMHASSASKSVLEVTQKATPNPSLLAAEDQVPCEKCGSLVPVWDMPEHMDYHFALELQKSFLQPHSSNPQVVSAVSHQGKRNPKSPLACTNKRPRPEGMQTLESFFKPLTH
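Pol eta (10 nM) was preincubated with compounds for 15 min at room temperature, after which fluorescent replication substrate (50 nM final) was added to start the reaction. Fluorescence was read kinetically at 0 and 10 min.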
Numbers without * were called inactive; ? = inconclusive; nt = not tested or not shown; ! = repeats disagree; [ ] = dose if it differs, or a comment. Hits are enriched below; roughly 2.8% of the tested compounds scored in any of these assays. Unless noted, calls follow the shape of the dose curve; as a rule, active = well fitted curve in the direction sought with a large enough effect; inconclusive = small, poorly fitted or top-dose-only effect, or another doubt; inactive = no such curve, though single readings can be large; an effect the other way counts as inactive or inconclusive.

SMILES	PI5P4Ka inh	POLK inh	FEN1 inh	Pol beta inh	Pol iota inh	Pol eta inh
CCc1ccc(C2CC(=O)NC(NC(=O)c3ccc(C(C)(C)C)cc3)=N2)cc1 (stereo unspecified)	nt	7.3%	-12.3%	16.0%	12.4%	-0.5%
CCOc1ccc(NC(=O)CN2C(=O)CSC2=O)cc1	-4.8	-9.7%	-77.3%	?	-25.2%	?
Cc1ccc(CNC(=O)C2CCCN(S(=O)(=O)c3cn(C)cn3)C2)cc1 (stereo unspecified)	nt	-9.5%[60.1 µM]	0.5%	-1.5%	37.6%	-16.8%
Oc1cc2ccccc2cc1-c1n[nH]c(=S)o1	-73.3*	-7.0%	5.0%	?	?	-27.5%
CCOC(=O)c1cnc(SSc2ncc(C(=O)OCC)c(N)n2)nc1N	-70.9*	-6.6%	-19.0%	12.7%	-5.8%	3.2%
Cc1c(C)c2ccc(OCC(=O)Nc3ccc(S(N)(=O)=O)cc3)c(C)c2oc1=O	-2.6	?	?	31.6µM*	?	?
COc1cc(-c2nnc(SCC(=O)c3ccc(C)cc3)o2)cc(OC)c1OC	nt	-10.0%	-4.0%	-11.5%	-10.7%	-8.9%
Cc1cc(OCC(=O)Nc2cc(-c3nc4ncccc4o3)ccc2C)ccc1Cl	nt	-14.1%	-7.9%	-3.8%	-13.4%	79.4µM*
C[n+]1c(-c2ccccc2)cc2c(=Cc3ccccc3)c3ccccc3n21	-50.3*	-10.8%	?	nt	50.1µM*	13.4%
O=C(O)c1cc(O)c2c(c1)[C@H]([C@H]1c3cc(C(=O)O)cc(O)c3C(=O)c3c(O[C@@H]4OC(CO)C(O)C(O)C4O)cccc31)c1cccc(O[C@@H]3OC(CO)C(O)C(O)C3O)c1C2=O (stereo partly specified)	nt	0.891µM*	nt	nt	nt	nt
Cc1ccc[n+](CC(=O)Nc2ccc(C)c(C)c2)c1	-2.5	11.0%	-4.9%	6.6%	-17.1%	-14.3%
Cc1ccc(NC(=O)Cn2c(O)c(N=NC(=O)c3cc4ccccc4cc3O)c3ccccc32)cc1	?	-29.4%	-1.7%	?	?	?
COc1ccc(N2CCN(C(=O)c3nn(C)c4c3CSc3ccccc3-4)CC2)cc1	nt	-10.8%	1.8%	-3.3%	32.5%	-18.3%
CCCN(C1CCS(=O)(=O)C1)S(=O)(=O)c1ccc(F)cc1 (stereo unspecified)	-4.0	-3.1%	-0.8%	nt	45.7%	-15.7%
O=C1C=C(Nc2ccccc2O)c2ccccc2C1=O	-17.3	-9.3%	-8.5%	9.7%	31.6µM*	25.1µM*
S=c1[nH]nc(-c2ccccn2)n1/N=C/c1ccc(-c2ccccc2Br)o1	-25.4	4.9%	-5.1%	50.1µM*	79.4µM*	-6.4%
O=C(NCc1ccccc1Cl)C1CCN(C(=O)c2ccco2)CC1	3.4	6.4%	2.4%	27.4%	50.4%	-6.3%
CC(=O)Nc1ccc(OS(=O)(=O)c2ccc([N+](=O)[O-])cc2)cc1	-1.4	6.5%	3.0%	-2.7%	8.7%	-2.8%
O=C1C(O)=C(O)C(=O)C(O)=C1O	nt	8.91µM*	nt	nt	nt	nt
O=c1c2ccccc2ncn1-c1ccc(Cl)cc1	5.4	5.4%	-0.1%	56.4%	175.1%	-17.4%
COc1cc(/C=C(/C#N)C(=O)Nc2ccccc2)ccc1OCc1ccc(C(=O)O)cc1	1.1	-4.0%	?	-3.5%	0.4%	79.4µM*
Cc1cccc(OCc2cc(=O)n3c(-c4ccccc4)csc3n2)c1C	nt	-33.5%	7.1%	28.2µM*	?	?
Cc1noc(C)c1CSc1nc2ccccc2nc1NS(=O)(=O)c1ccc(Cl)cc1	-12.3	-8.6%	-7.9%	3.1%	?	79.4µM*
Cc1nc2c(C(=O)N3CCN(c4ccccn4)CC3)cnn2c(C)c1Cc1cccc(Cl)c1	nt	-8.0%	-16.1%	2.9%	89.1µM*	-17.8%
COc1cccc2c1C(=O)c1c(O)c3c(c(O)c1C2=O)C[C@@](O)(C(=O)CO)C[C@@H]3O[C@H]1C[C@H](N)[C@@H](O)[C@H](C)O1	-19.2	?	?	nt	39.8µM*	?
CCOC(=O)C1=CN(Cc2ccco2)S(=O)(=O)NC1c1cccc(OC)c1 (stereo unspecified)	-4.3	6.0%	-3.0%	nt	31.5%	-9.8%
